Experimental data from PubChem BioAssay AID2314 (National Center for Advancing Translational Sciences (NCATS), 2010).
About 37,000 (12%) of roughly 300,000 compounds were called active. The full list was thinned out, with actives kept by preference. A number with no mark means an inactive call. Rule as the data show it: active = max response mostly above about 13% (no sharp cut-off); inactive = mostly below about 14%.

Assay: Cycloheximide Counterscreen for Small Molecule Inhibitors of Shiga Toxin; also: read at 38.3 µM for the half of the compounds with a filed dose; 0% is about no effect
Conditions: cell reporter, cycloheximide protein synthesis inhibition counterscreen; active compounds read high

SMILES | max response
COc1ccc(NC2CCCN(C(=O)c3ccncc3)C2)cc1 (stereo not drawn) | -1.48%
CCOC(=O)c1ccc(N=C2SC(C(=O)NC)CC(=O)N2CCc2ccccc2)cc1 (stereo not drawn) | 1.86%
COc1cccc(-n2c(N)cc(=O)nc2SCC(=O)Nc2cc(C)on2)c1 | -3.66%
O=S(=O)(NC1CCCC1)c1ccc(-n2cnnn2)cc1 | -3.31%
O=C(NCC(=O)N1CCN(c2ccccc2F)CC1)c1cccs1 | 23.4% (active)
COCCN1C(=O)C(=O)/C(=C(/O)c2ccc(S(=O)(=O)N3CCOCC3)cc2)C1c1ccc(OC)c(OC)c1 (stereo not drawn) | -0.449%
Cc1c(Cc2ccccc2)c(=O)oc2cc(OCC(N)=O)ccc12 | 1.87%
CCNC(=O)COC(=O)/C=C/c1c(C)nn(Cc2cccc(OC)c2)c1Cl | -1.93%
C=CCn1c(C2CC(=O)N(c3ccc(C)cc3)C2)nc2ccccc21 (stereo not drawn) | -5.17%
COc1ccc(NC(=O)C2C3CCC(O3)C2C(=O)O)cc1OC (stereo not drawn) | -2.93%
O=C(Nc1ccc(Cl)cc1)/C(=C1\CCCN1)[N+](=O)[O-] | 5.78%
O=C(CCN1C(=O)[C@H]2CC=CC[C@H]2C1=O)NCc1nc(-c2ccccc2)no1 | 6.47%
Cc1nc2cc3c(cc2s1)OCO3 | -2.58%
Cc1cccc(-n2nc3c(c2NC(=O)c2cc4ccccc4o2)CS(=O)(=O)C3)c1 | -5.35%
COc1cc2c(cc1OC)C(C)N(S(=O)(=O)c1cnc(Cl)c(Cl)c1)CC2 (stereo not drawn) | 11.2%
COc1cc(NC(=O)c2ccc3c(c2)OCO3)ccc1NC(=O)c1cccs1 | 17.8% (active)
S=C(Nc1ccc(Cl)cc1Cl)N1CCCC1 | 60.1% (active)
O=C(CC(c1ccccc1)c1ccccc1)NCC(O)c1ccc([N+](=O)[O-])cc1 (stereo not drawn) | -4.98%
CCC(C)Sc1nnc(-c2c[nH]c3ccccc23)n1CCOC (stereo not drawn) | -2.17%
O=C(CCS(=O)(=O)c1ccc(Br)cc1)NCCc1ccc(Cl)cc1 | -3.3%
COc1ccc(C(=O)O/N=C(\N)c2ccccn2)cc1[N+](=O)[O-] | 59.4% (active)
Cc1ccc(S(=O)(=O)C2(S(=O)(=O)c3ccc(C)cc3)CCCC2)cc1 | -2.93%
Cc1cc(NC(=O)[C@H](C)NC(=O)c2ccco2)ccc1Br | -2.49%
CCc1nnc(NC(=O)CSc2nnnn2-c2cccc(C(C)=O)c2)s1 | -0.713%

SMILES | max response
COc1ccc(CCn2c(NN=C3CCCC3)nc3c2c(=O)[nH]c(=O)n3C)cc1 | 0.589%
CN1CCN(Cc2c(C(=O)N3CCc4ccccc4C3)nc3ccc(Cl)cn23)CC1 | -1.69%
Cc1cnc(NC(=O)C2CCCC2)s1 | 23.2% (active)
CC(=O)c1ccc(NC(=O)CCNS(=O)(=O)c2cc(Br)cnc2N)cc1 | -6.69%
Cc1ccc(C(=O)NNc2ncnc3ccccc23)cc1 | 37.5% (active)
COc1ccc(-n2ncc3c(N4CCc5ccccc54)ncnc32)cc1 | 49.8% (active)
CC[C@]1(O)CC2CN(CCc3c([nH]c4ccccc34)[C@@](C(=O)OC)(c3cc4c(cc3OC)N(C=O)[C@H]3[C@@](O)(C(=O)OC)[C@H](OC(C)=O)[C@]5(CC)C=CCN6CC[C@]43[C@@H]65)C2)C1 (stereo partly drawn) | -6.26%
Cc1cnc(NC(=O)CSc2nnc(-c3ccc(Cl)cc3Cl)n2N)s1 | 24.6% (active)
O=S1(=O)CCOC[C@H](CC2CCCCC2)N1Cc1ccc(F)cc1 | 17.1% (active)
FC(F)Oc1ccccc1C1CC(c2ccc(Br)s2)Nc2ncnn21 (stereo not drawn) | -4.82%
O=C(NCc1cccnc1)C(=O)Nc1nc(-c2ccccc2)cs1 | 39.9% (active)
Cc1ccc(CS(=O)(=O)CCC(=O)NCc2ccc(F)cc2)cc1 | -2.44%
O=C(NC(Cc1c[nH]c2ccccc12)C(=O)N/N=C/c1ccc(Br)cc1)c1cccs1 (stereo not drawn) | 1.73%
O=C(Cc1ccc([N+](=O)[O-])cc1)Nc1ccc(C(=O)N2CCOCC2)cc1 | -1.78%
COc1ccc(S(=O)(=O)Nc2ccc(O)c(Sc3nc4ccccc4s3)c2)cc1 | 1.12%
COc1ccc(C(=O)NCc2nnc(SCCOc3ccccc3)n2C)cc1 | -1.69%
CCCCCCCCCCOC(=O)Cn1c(COc2ccc(C)cc2)[n+](C)c2ccccc21 | -4.67%
COc1ccc(C2C=C(c3ccc(Br)cc3)Nc3nc(NS(C)(=O)=O)nn32)cc1 (stereo not drawn) | -3.16%
CC(=O)Nc1ccc(NC(=S)NC(=O)/C=C/c2ccccc2)cc1 | 4.54%
NS(=O)(=O)c1ccc(N=Nc2c(O)[nH]c3ccc(Br)cc23)cc1 | -3.08%
CCc1cccc(CC)c1NC(=S)NCc1ccc2[nH]c(C)cc2c1 | -2.68%
CCC(=O)Nc1ccc2c(c1)nc(CCN1CCN(c3ccccn3)CC1)n2C | -2.39%
COc1cccc(C(=O)Nc2ccc(N3CCN(C(=O)c4ccco4)CC3)cc2)c1 | -5.64%
Cc1ccc(NC(=O)Nc2ccccc2)c(Br)c1 | 64.5% (active)
